# Mcl1 Bid PPI – Mcl-1/Bid interaction inhibition; Q07820; TR-FRET Mcl-1/Bid-Dy647 peptide binding, 1536-well; inhibition, % at 21.7 µM; 220,000 tested, 0.97% active; AID 1021;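 active = compounds that cut the binding signal by more than half at the single screening dose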;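 also: His-tagged Mcl-1 with europium anti-His antibody binding Bid BH3 peptide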
# Target sequence (Q07820 whole entry, looked up): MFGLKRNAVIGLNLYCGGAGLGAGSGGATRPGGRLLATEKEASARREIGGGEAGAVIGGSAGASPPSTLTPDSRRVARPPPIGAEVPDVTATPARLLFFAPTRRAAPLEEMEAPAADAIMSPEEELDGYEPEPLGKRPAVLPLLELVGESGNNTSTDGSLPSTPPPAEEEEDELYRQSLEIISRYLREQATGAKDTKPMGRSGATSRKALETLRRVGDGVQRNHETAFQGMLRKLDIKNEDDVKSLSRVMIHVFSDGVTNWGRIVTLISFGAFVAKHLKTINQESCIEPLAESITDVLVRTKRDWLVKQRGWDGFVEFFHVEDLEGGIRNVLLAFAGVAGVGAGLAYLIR
# Mcl1-Noxa inh – Mcl-1/Noxa interaction inhibition | Q07820 | TR-FRET Mcl-1/Noxa peptide binding, 2 h | inhibition, % at 21.7 µM | 220,000 tested, 1.5% active;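 active = compounds that cut the protein-peptide binding signal by more than 50% relative to plate controls in a single-dose test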;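 also: His-tagged Mcl-1 with rhodamine Noxa BH3 peptide and terbium anti-His antibody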
# Pf gamet viab – P. falciparum stage V gametocyte viability inhibition; P. falciparum stage V gametocytes, ATP luminescence, 24 h; inhibition, % at 10.9 µM; 150,000 tested, 0.065% active;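 active = inhibition above the mean plus 3 SD of compounds within the control limits, set per campaign, cut at about 38% in these data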
# Mcl-1 Bim block – human Bim-Mcl-1 interaction inhibition; Q07820; Bead-based flow cytometry, Bim peptide-Mcl-1 binding; inhibition, % at 10 µM; 190,000 tested, 0.1% active; AID 1009; in the data active = inhibition above about 40%
# 14-3-3 Bad inh – disrupts binding of bovine 14-3-3 zeta to phospho-Bad peptide | 220,000 tested, 0.71% active | inhibition, % at 21.7 µM | AID 781 | P63103 | TR-FRET 14-3-3zeta/Dy647-pBad peptide displacement, 1 h;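 active = inhibition above about 70%, limit read from the data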
# Target sequence (P63103 whole entry, looked up): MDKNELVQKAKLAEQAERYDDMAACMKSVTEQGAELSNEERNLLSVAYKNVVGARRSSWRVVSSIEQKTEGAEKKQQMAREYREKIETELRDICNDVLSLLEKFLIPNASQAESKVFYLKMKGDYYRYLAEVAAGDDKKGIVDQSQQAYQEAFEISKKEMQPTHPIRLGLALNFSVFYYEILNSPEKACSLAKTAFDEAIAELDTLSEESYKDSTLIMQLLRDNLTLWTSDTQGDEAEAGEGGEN
# eIF4E 4G PPI – inhibitors of eIF4E and eIF4G interaction in translation initiation. P63073+Q04637. 220,000 tested, 0.37% active. inhibition, % at 21.7 µM. TR-FRET eIF4E-eIF4GI(517-606) binding, 2 h;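 active = inhibition above about 30%, limit read from the data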
# Hits are given with their value; – = inactive; · = no result given; [ ] = remark or other dose. In the library only some 2.7% were active in any assay of this set; here they are far more common.
SMILES,Mcl1 Bid PPI,Mcl1-Noxa inh,Pf gamet viab,Mcl-1 Bim block,14-3-3 Bad inh,eIF4E 4G PPI
O=C(N=Nc1c(O)[nH]c2ccc(Cl)cc12)c1cc(-c2cccs2)nc2ccccc12,85,60,–,–,88[fluorescence artefact?],–
Cn1c(SCC(=O)Nc2nc(C(C)(C)C)cs2)nnc1C1CC1,–,–,–,–,–,–
COc1cccc(CNc2ccc(F)c(Cl)c2)c1,–,–,·,–,78.3,–
Cc1ccc(-c2cc(-c3ccco3)c(C#N)c(=O)[nH]2)cc1,–,68,–,·,–,–
CC(C)COC(=O)C1C(=O)CC(C)(O)C(C(=O)OCC(C)C)C1c1cccnc1 (configuration not stated),–,–,–,–,–,–
CCN(CC)c1ccc(C=C2C(=O)OC3(CCCCC3)OC2=O)cc1,–,–,–,–,–,–
CCn1c(SCC(=O)n2c(C)c(C)c3ccccc32)nnc1-c1ccco1,54,–,–,–,–,–
CC(=O)N1c2ccccc2N2C(c3c(C)c(C)cc(C)c3C)=NON12,–,–,·,–,–,–
C/C=C\C=C/C(=O)Nc1cccc(C2=NOC3(C2)C[C@H](C(N)=O)N(C(=O)c2ccc(OC)cc2)C3)c1 (some centres not stated),–,63,–,·,–,–
CCc1[nH]c(=S)c(C#N)c2c1CCCC2,–,59,–,–,–,–
Cc1ccc(/C(O)=C/C(=O)C(=O)NNC(=O)C(O)(c2ccccc2)c2ccccc2)cc1,–,–,·,–,–,–
CCc1ccc(OCc2nnc(SCCN3CCOCC3)n2CC)cc1,57.7,–,–,–,–,–
COC(=O)C1=C(C)N(C)C(=O)NC1c1cc2c(cc1[N+](=O)[O-])OCO2 (configuration not stated),–,52,–,–,–,–
O=c1c(S(=O)(=O)c2ccc(Cl)cc2)cn(Cc2ccccc2F)c2ccc(F)cc12,–,–,–,–,–,–
COc1cccc2c1C(=O)c1c(O)c3c(c(O)c1C2=O)C[C@@](O)(C(=O)CO)C[C@@H]3O[C@H]1C[C@H](N)[C@H](O)[C@H](C)O1,–,60,·,–,96[fluorescence artefact?],50[fluorescence artefact?]
COc1ccc(-c2cc(-c3ccccc3)c(C#N)c(S(C)=O)n2)cc1 (configuration not stated),–,–,–,–,–,–
Cn1c(=O)c2ncn(CC(=O)Nc3cccc(-c4nc5ccccc5s4)c3)c2n(C)c1=O,–,64,·,–,–,–
CCc1c(C)[nH]c2ccc(OC)cc2c1=S,–,74,–,–,–,–
C=CCNCCCOc1ccc(C(C)(C)c2ccccc2)cc1,52,–,–,–,–,–
CCCOc1ccc(NC(=O)c2c(-c3ccccc3)noc2C)cc1,–,–,·,–,–,–
CC(C)(C)NC(=O)CSCc1ccc(Br)cc1,–,–,–,–,–,–
COc1ccc(NC(=S)N2CCC(C(=O)c3ccc(F)cc3)CC2)c(OC)c1,–,–,–,–,–,–
Nc1c(O)ccc2c1C(=O)c1ccccc1C2=O,–,78,–,–,–,–
CCOC(=O)C1CCN(Cc2ccc(F)cc2)CC1,51,–,·,–,–,–
NS(=O)(=O)c1ccc(N=Nc2ccc(=O)[nH]c2O)cc1,–,63,·,·,73,37
SMILES,Mcl1 Bid PPI,Mcl1-Noxa inh,Pf gamet viab,Mcl-1 Bim block,14-3-3 Bad inh,eIF4E 4G PPI
CCN1C(=O)C2(C(C(=O)c3ccc(C)o3)=C(O)C(=O)N2CCCN(C)C)c2ccccc21 (configuration not stated),–,–,–,·,–,–
C=CCN=C1SC(C)(C)C(=O)N1S(=O)(=O)c1ccc(C)cc1,–,–,–,–,95.2,–
O=C(NNC(=O)c1ccccc1Cl)c1ccco1,–,–,–,·,–,–
CS(=O)(=O)Nc1ccc(C(=O)Nc2ccc(S(=O)(=O)N3CCCC3)cc2)cc1,–,–,–,–,–,–
O=C(O)c1ccccc1NS(=O)(=O)c1cccc2cccnc12,–,–,–,–,–,–
O=[N+]([O-])c1c(C(Cl)Cl)nn(-c2ccccc2)c1N1CCCC1,–,–,–,–,–,–
CCc1nnc(NS(=O)(=O)c2ccc(N=CC3=C(O)CC(C)(C)CC3=O)cc2)s1,–,–,–,44,–,–
CC1(C)CC(=O)C2=C(C1)Nc1ncnn1C2c1cccs1 (configuration not stated),–,–,–,–,–,–
CCOc1ccc(CN2C(=O)CC(=O)N(S(=O)(=O)c3ccc(OCC)cc3)C2=O)cc1,–,–,–,·,–,–
Cc1nc(N)sc1-c1csc(Nc2ncccn2)n1,91,87,·,–,89,–
Cc1cc(/C=C(\C#N)C(=O)NCc2cccs2)c(C)[nH]1,–,–,–,–,–,–
CCOC(=O)COc1c(Cl)cc(/C=C2\N=C(C)OC2=O)cc1OC,·,·,–,·,·,·
COc1ccc(/C=C2\CCn3c2nc2cc(C(=O)O)ccc2c3=O)cc1OC,–,–,–,·,–,–
COc1ccc(Oc2nnc(-c3ccc(C)cc3)c3ccccc23)cc1,–,–,·,–,89,–
CC1CCN(S(=O)(=O)c2cccc(C(=O)Nc3ccccn3)c2)CC1,79,–,–,–,–,–
CC(Sc1ncc(C(F)(F)F)cc1Cl)C(=O)NCC1CCCO1 (configuration not stated),–,–,·,–,–,–
COc1ccc(NC(=O)CSc2nc(NS(=O)(=O)c3ccccc3)cc(=O)[nH]2)cc1,–,–,–,–,75,–
N#C/C(=C\c1cccnc1)c1nc2c(s1)CCCC2,–,–,–,–,–,–
COc1ccccc1NC(=S)N1CCN(C(=O)C2CCCO2)CC1 (configuration not stated),–,–,–,–,–,–
Cn1c(=O)c2c(nc(N3CCCCCC3)n2CC(O)COc2ccccc2)n(C)c1=O (configuration not stated),–,–,–,–,72,–
O=C(O)CCCCCN1C(=O)/C(=C\c2cn(-c3ccccc3)nc2-c2cccs2)SC1=S,89.3,98.6,–,·,–,45.4
COc1ccc(NS(=O)(=O)c2cccc(NC(=O)CCC(=O)c3ccc(Cl)cc3)c2)cc1,96,–,–,–,–,–
NS(=O)(=O)c1ccc(-c2ccc(/C=C3\C(=O)Nc4cc(Cl)ccc43)o2)cc1,–,63,–,–,75,–
OC(CNCc1ccccc1Cl)C(F)(F)F (configuration not stated),–,–,·,–,82,–
CCn1c(-c2cc3c(C(F)(F)F)nn(C)c3s2)n[nH]c1=S,–,72,–,–,–,–
SMILES,Mcl1 Bid PPI,Mcl1-Noxa inh,Pf gamet viab,Mcl-1 Bim block,14-3-3 Bad inh,eIF4E 4G PPI
CCc1cc(C(N)=S)ccn1,–,53,·,–,–,–
CCn1c2ccccc2c2cc(/C(C)=N/O)ccc21,–,–,–,–,–,–
CCOC(=O)C1=C(O)/C(=C\c2cccs2)N=C1C,–,–,–,–,–,–
Cc1ccc(C(=O)CN(C(=O)c2ccc(Cl)c(Cl)c2)N2C(=O)C3C4C=CC(C4)C3C2=O)cc1 (configuration not stated),80,·,–,–,–,–
O=[N+]([O-])c1ccc(-c2ccc(/C=N/n3cnnc3)o2)c(Br)c1,·,·,–,·,·,·
COc1ccc(CCn2c(=N)c(C(=O)NCc3ccco3)cc3c(=O)n4ccccc4nc32)cc1,–,68,–,–,–,–
